According to PubChem BioAssay (Tox21):
Where “and” joins values, the source holds several entries; their conditions need not be identical. Equal values may be shown once. Results filed as inconclusive are left out. A call without a number means that no potency is given here. Calls of active or inactive are those of the source. Calls come from the whole dose curve; as a rule, active = well fitted curve in the direction sought with a large enough effect in the repeat runs; inconclusive = weak or mixed curves; inactive = no such curve, though single readings can be large; an effect the other way counts as inactive or inconclusive.

tested on: not listed separately; experiment: qHTS assay to identify small molecule agonists of the constitutive androstane receptor (CAR) signaling pathway - cell viability counter screen (AID 1224836); settings: HepG2-CYP2B6-hCAR viability, CellTiter-Fluor, 23 h, PK11195 added to every well; series mostly up to 92.4 µM; note: nearly all actives have a fitted effect of over 45% in size
How it was run: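 Cells were seeded and incubated 4 hrs. Compounds were added across 15 concentrations together with PK11195 at 0.75 uM final. Plates were incubated 23 hrs at 37 C. CellTiter-Fluor was added and fluorescence measured.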
Potency is the fitted concentration of half-maximal effect.

Row | SMILES | Potency
1 | O=C1C(=O)c2cccc3cccc1c23 | inactive
2 | CC(=O)c1cc2c(cc1C)C(C)(C)C(C)CC2(C)C (centres undefined) | inactive
3 | OC(c1ccc(Cl)cc1)(c1ccc(Cl)cc1)c1cccnc1 | inactive
4 | O=C(OC1CCCCC1)c1ccccc1C(=O)OC1CCCCC1 | inactive
5 | CCO[C@H]1O[C@@H]2OC3(C)CC[C@H]4[C@H](C)CC[C@@H]([C@H]1C)[C@@]24OO3 | inactive
6 | CCCCc1c(C)nc(NCC)nc1OS(=O)(=O)N(C)C | inactive
7 | CC1CC(CC2CCC(N)C(C)C2)CCC1N (centres undefined) | inactive
8 | NS(=O)(=O)C(F)(F)C(F)(F)C(F)(F)C(F)(F)C(F)(F)C(F)(F)C(F)(F)C(F)(F)F | inactive
9 | Oc1ccc(Cl)c(Cl)c1Cl | inactive
10 | II | inactive
11 | O=S1OC[C@@H]2[C@H](CO1)[C@]1(Cl)C(Cl)=C(Cl)[C@@]2(Cl)C1(Cl)Cl (some centres undefined) | inactive
12 | O=C1NCN(c2ccccc2)C12CCN(CCCOc1ccc(F)cc1)CC2 | 6.68 µM (active)

tested on: not listed separately; experiment: qHTS assay to identify small molecule antagonists of the constitutive androstane receptor (CAR) signaling pathway - cell viability counter screen (AID 1224837); settings: HepG2-CYP2B6-hCAR viability, CellTiter-Fluor, 23 h, co-treated with 50 nM CITCO; series mostly up to 92.4 µM; note: nearly all actives have a fitted effect of over 45% in size
How it was run: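 Multiplexed cytotoxicity read-out for the CAR antagonist screen: double-stable HepG2-CYP2B6-hCAR cells co-treated with 50 nM CITCO (final) and compound over 15 concentrations, incubated 23 hr, then assessed by CellTiter-Fluor fluorescence.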

Row | SMILES | Potency
13 | O=C1CN=C(c2ccccc2)c2cc(Cl)ccc2N1CC1CC1 | inactive
14 | CC(c1ccc(O)cc1)(c1ccc(O)cc1)c1ccc(O)cc1 | inactive
15 | CC[C@H]1C[C@H]2[C@@H]3CCC4=CC(=O)CC[C@@H]4[C@H]3CC[C@]2(C)[C@H]1O | inactive
16 | COc1nn(CSP(=S)(OC)OC)c(=O)s1 | inactive
17 | COC(=O)C(C)N(C(=O)Cc1ccccc1)c1c(C)cccc1C (centres undefined) | inactive
18 | O=C(NCc1cccnc1)Nc1ccc([N+](=O)[O-])cc1 | inactive
19 | O=C(CBr)c1ccccc1 | inactive
20 | O=C(O)C1(c2ccc3c(c2)OC[C@H](Cc2ccc(-c4ccccc4)cc2)[C@H]3O)CCCC1 | inactive
21 | Clc1ccc(C(OCCN2CCCCC2)c2ccccc2)cc1 (centres undefined) | inactive
22 | CC1(C)CCC(Cc2ccc(Cl)cc2)C1(O)Cn1cncn1 (centres undefined) | inactive
23 | CCCN(CCC)c1c([N+](=O)[O-])cc(S(C)(=O)=O)cc1[N+](=O)[O-] | inactive
24 | COP(=O)(OC)O/C(=C/Cl)c1cc(Cl)c(Cl)cc1Cl | inactive
25 | CN1C[C@H](CNC(=O)OCc2ccccc2)C[C@@H]2c3cccc4c3c(cn4C)C[C@H]21 | inactive
26 | O=C1C(=O)c2cccc3cccc1c23 | inactive
27 | CC(=O)c1cc2c(cc1C)C(C)(C)C(C)CC2(C)C (centres undefined) | inactive
28 | OC(c1ccc(Cl)cc1)(c1ccc(Cl)cc1)c1cccnc1 | inactive
29 | CC(C)(C)C(O)C(Oc1ccc(Cl)cc1)n1cncn1 (centres undefined) | inactive
30 | O=C(OC1CCCCC1)c1ccccc1C(=O)OC1CCCCC1 | inactive
31 | CCO[C@H]1O[C@@H]2OC3(C)CC[C@H]4[C@H](C)CC[C@@H]([C@H]1C)[C@@]24OO3 | inactive
32 | CC1CC(CC2CCC(N)C(C)C2)CCC1N (centres undefined) | inactive
33 | NS(=O)(=O)C(F)(F)C(F)(F)C(F)(F)C(F)(F)C(F)(F)C(F)(F)C(F)(F)C(F)(F)F | inactive
34 | Oc1ccc(Cl)c(Cl)c1Cl | inactive
35 | II | inactive
36 | O=S1OC[C@@H]2[C@H](CO1)[C@]1(Cl)C(Cl)=C(Cl)[C@@]2(Cl)C1(Cl)Cl (some centres undefined) | inactive
37 | O=C1NCN(c2ccccc2)C12CCN(CCCOc1ccc(F)cc1)CC2 | 3.35 µM (active)

target: Nuclear receptor subfamily 1 group I member 3 (Homo sapiens) (UniProt Q14994); experiment: qHTS assay to identify small molecule antagonists of the constitutive androstane receptor (CAR) signaling pathway (AID 1224838); settings: HepG2-CYP2B6-hCAR luciferase, CITCO-stimulated, 24 h; series mostly up to 92.4 µM; note: nearly all actives have a fitted effect of over 40% in size
How it was run: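 Compounds were titrated across 15 concentrations onto HepG2 cells double-stably expressing hCAR and a CYP2B6-2.2kb reporter, together with 50 nM CITCO (final). After 24 h at 37 C, luciferase activity was measured by luminescence.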

Chain of Nuclear receptor subfamily 1 group I member 3 (Homo sapiens) (Q14994 whole entry, looked up): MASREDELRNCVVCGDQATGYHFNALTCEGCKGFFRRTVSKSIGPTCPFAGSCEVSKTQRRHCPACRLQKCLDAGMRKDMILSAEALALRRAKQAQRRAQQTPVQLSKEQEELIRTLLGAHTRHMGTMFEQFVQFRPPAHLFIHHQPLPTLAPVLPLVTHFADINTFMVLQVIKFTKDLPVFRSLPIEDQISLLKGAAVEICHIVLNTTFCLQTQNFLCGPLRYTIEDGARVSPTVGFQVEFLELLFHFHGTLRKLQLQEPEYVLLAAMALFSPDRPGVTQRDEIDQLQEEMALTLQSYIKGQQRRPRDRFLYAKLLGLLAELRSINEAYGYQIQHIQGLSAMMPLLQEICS

Row | SMILES | Potency
38 | O=C1CN=C(c2ccccc2)c2cc(Cl)ccc2N1CC1CC1 | inactive
39 | CC(c1ccc(O)cc1)(c1ccc(O)cc1)c1ccc(O)cc1 | 9.69 µM (active)
40 | CC[C@H]1C[C@H]2[C@@H]3CCC4=CC(=O)CC[C@@H]4[C@H]3CC[C@]2(C)[C@H]1O | inactive
41 | CO/C=C(/C(=O)OC)c1ccccc1COc1cccc(C(F)(F)F)n1 | inactive
42 | COc1nn(CSP(=S)(OC)OC)c(=O)s1 | inactive
43 | O=C(O)C1(c2ccc3c(c2)OC[C@H](Cc2ccc(-c4ccccc4)cc2)[C@H]3O)CCCC1 | inactive
44 | C(=NC1CCCCC1)=NC1CCCCC1 | 10.9 µM (active) and 21.7 µM (active)
45 | Clc1ccc(C(OCCN2CCCCC2)c2ccccc2)cc1 (centres undefined) | inactive
46 | Clc1ccc(C2(Cn3cncn3)CC(Br)CO2)c(Cl)c1 (centres undefined) | inactive
47 | CC1(C)CCC(Cc2ccc(Cl)cc2)C1(O)Cn1cncn1 (centres undefined) | inactive
48 | CCOP(=O)(OCC)O/C(=C/Cl)c1ccc(Cl)cc1Cl | inactive
49 | O=C1C(=O)c2cccc3cccc1c23 | inactive
50 | CC(=O)c1cc2c(cc1C)C(C)(C)C(C)CC2(C)C (centres undefined) | inactive
51 | O=C(Nc1ccccc1)Nc1cnns1 | inactive
52 | OC(c1ccc(Cl)cc1)(c1ccc(Cl)cc1)c1cccnc1 | inactive
53 | CC(C)(C)C(O)C(Oc1ccc(Cl)cc1)n1cncn1 (centres undefined) | inactive
54 | CCO[C@H]1O[C@@H]2OC3(C)CC[C@H]4[C@H](C)CC[C@@H]([C@H]1C)[C@@]24OO3 | inactive
55 | N#Cc1cc(I)c(O)c(I)c1 | 61.1 µM (active)
56 | NS(=O)(=O)C(F)(F)C(F)(F)C(F)(F)C(F)(F)C(F)(F)C(F)(F)C(F)(F)C(F)(F)F | inactive
57 | Oc1ccc(Cl)c(Cl)c1Cl | inactive
58 | O=S1OC[C@@H]2[C@H](CO1)[C@]1(Cl)C(Cl)=C(Cl)[C@@]2(Cl)C1(Cl)Cl (some centres undefined) | inactive
59 | O=C1NCN(c2ccccc2)C12CCN(CCCOc1ccc(F)cc1)CC2 | 9.44 µM (active)
